Compounds with a hit are over-represented: about 6.2% of the library has one in this group of screens.
HCMV antiviral – human cytomegalovirus inhibition. HFF cells, HCMV-luciferase reporter, 72 h; stronger effect = lower value. activity change, negative = inhibition, % at 57.5 µM. 410,000 compounds, 4.5% hits. AID 1259415; in the data active = activity change below about -60%; inconclusive = no clear call, values can overlap the other calls; inactive = above about -39%
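Luciferase read-out from HCMV-luciferase-infected HFFs (MOI 1 PFU/cell) 72 h post infection at 37C; compounds added after 16 h cell attachment; activity normalized between buffer-only basal and Salinomycin (10uM) inhibitor controls.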
LASV entry inh – blocks Lassa virus binding to or entry into cells; Lassa virus pseudotype entry inhibition, cell reporter; Potency, µM (highest dose often 37.9 µM), hits mostly inhibitors; 300,000 compounds, 1.2% hits; calls by dose curve; tested in HEK293 cells; note: nearly all actives have a fitted effect of over 50% in size
FMDV antiviral – blocks foot and mouth disease virus; FMDV antiviral cell-based qHTS; Potency, µM (titrated, usually from 57.9 µM), usual class: inhibitors; 410,000 compounds, 1.2% hits; AID 1159524; calls by dose curve; tested in HEK293T cells; note: read-out not given here; nearly all actives have a fitted effect of over 45% in size
Marburg entry inh – blocks Marburg virus binding to or entry into cells. Marburg virus pseudotyped entry inhibition, cell reporter. Potency, µM (highest dose often 37.8 µM), usual class: inhibitors. 300,000 compounds, 1.8% hits. AID 540276; calls by dose curve; tested in HEK293 cells
Of the large screens only hits and unclear results are named; the others gave an inactive call.

O=C(COc1ccc(S(=O)(=O)N2CCOCC2)cc1)N1CCN(Cc2ccc3c(c2)OCO3)CC1	HCMV antiviral -61.3, FMDV antiviral inconclusive
CC1(C(=O)O)NCCc2cc(O)c(O)cc21 (stereo not given)	none (no result: HCMV antiviral, LASV entry inh, Marburg entry inh)
CCCCCCCCCCCCCCCC[N+](C)(C)C	HCMV antiviral -94.3, FMDV antiviral inconclusive (no result: LASV entry inh, Marburg entry inh)
COc1ccc(Cn2c(SCc3ccc(C(=O)NC4CCCC4)cc3)nc3cccnc32)cc1	none (no result: Marburg entry inh)
CC(=O)Nc1ccc(/C=N/NC(=O)c2cccc(S(=O)(=O)N3CCOCC3)c2)cc1	HCMV antiviral -102, Marburg entry inh inconclusive
CC(=O)N(c1ccc(Cl)cc1)c1cn(C(C)=O)c2ccccc12	Marburg entry inh inconclusive
Nc1cccc2c1Cc1cc([N+](=O)[O-])ccc1-2	HCMV antiviral -101
CN(C)c1ncc2nc(-c3cc(F)cc(F)c3)c(=O)n(Cc3ccc(F)cc3)c2n1	none (no result: HCMV antiviral, LASV entry inh, Marburg entry inh)
COCCCNC(=O)c1c(NC(=O)c2ccccc2Cl)n(Cc2ccccc2)c2nc3ccccc3nc12	none
CCOc1ccccc1N1C(=O)NC(=O)/C(=C/c2ccc3c4c(cccc24)CC3)C1=O	FMDV antiviral 39.8µM
Cc1c(C(=O)NCc2nccs2)cnn1-c1ncc2c(n1)-c1ccccc1CC2	none (no result: HCMV antiviral, LASV entry inh, Marburg entry inh)
CCOC(=O)c1[nH]c2ccc(OC)cc2c1NC(=S)N1CCN(c2cccc(C)c2C)CC1	LASV entry inh inconclusive, Marburg entry inh 2.2µM
COc1cc(OC)cc(C(=O)Nc2nc(-c3nnn(-c4ccc(C)cc4)c3C)ns2)c1	HCMV antiviral -105.7, FMDV antiviral inconclusive (no result: Marburg entry inh)
COc1cc(/C=C2\C(=O)NC(=O)N(c3ccccc3)C2=O)cc(OC)c1OC	FMDV antiviral inconclusive, Marburg entry inh inconclusive
COC(=O)[C@H]1[C@H](CO)[C@H]2Cn3c(ccc(Br)c3=O)[C@H]2N1Cc1ccccc1Cl	none (no result: LASV entry inh, FMDV antiviral, Marburg entry inh)
CCOc1ccc(Nc2nc(C)c(NC(=O)c3cccc(F)c3)c(Nc3ccc(OCC)cc3)n2)cc1	FMDV antiviral inconclusive, Marburg entry inh inconclusive
COc1ccc(-c2c3c(=O)n(C)c(=O)n(C)c3c3n2-c2ccccc2NC3c2ccc(OC)cc2)cc1 (stereo not given)	none
CCCNS(=O)(=O)c1ccc(OCC(=O)N2CCN(c3ccccc3)CC2)cc1	none
CCOc1ccccc1N(CC(=O)N1CCOCC1)S(=O)(=O)c1ccc(SC)cc1	LASV entry inh 5.62µM, Marburg entry inh inconclusive
CC(C)(C)c1ccc(C(=O)Nc2ccccc2C(=O)OCc2cc(=O)n3ccsc3n2)cc1	none (no result: Marburg entry inh)
CCOC(=O)c1c(CSc2ccccc2)n(C)c2cc(Br)c(OC)c(O)c12	FMDV antiviral inconclusive (no result: LASV entry inh, Marburg entry inh)
O=C(NC(=S)/C(=C1\CCCCCN1)[N+](=O)[O-])c1ccccc1	LASV entry inh inconclusive, FMDV antiviral 12.6µM, Marburg entry inh inconclusive (no result: HCMV antiviral)
NC(=S)N/N=C\c1c2ccccc2cc2ccccc12	Marburg entry inh inconclusive
CCCOC(=O)C(C)n1c(-c2ccccc2)nc2ccccc2c1=O (stereo not given)	none
COc1ccccc1Nc1c2c(nc3ccc(NC(=O)c4cccc(OC)c4OC)cc13)CCCC2	HCMV antiviral -98, LASV entry inh 7.9µM, FMDV antiviral inconclusive, Marburg entry inh inconclusive
CC(C)(C)C1CCC(CN2C(Nc3ccccc3)=NC[C@@H]2Cc2ccccc2)CC1 (stereo not given in full)	HCMV antiviral -76, FMDV antiviral inconclusive (no result: LASV entry inh, Marburg entry inh)
CN(C)S(=O)(=O)c1cccc(C(=O)Nc2ccc(N3CCOCC3)cc2)c1	HCMV antiviral -79
CCOC(=O)c1c(C2CC2)csc1NC(C)=O	HCMV antiviral -64.9
O=S(=O)(Nc1ccc(S(=O)(=O)N2CCOCC2)cc1)c1ccc(Br)cc1	none
Cc1noc(C)c1C(=O)Nc1sc(C)c(-c2ccccc2)c1C#N	HCMV antiviral -104.2, FMDV antiviral 28.2µM
CC(C)Oc1ccc(C(=O)Nc2nc3ccccc3[nH]2)cc1	HCMV antiviral -60.3, LASV entry inh 1.12µM, FMDV antiviral 7.94µM, Marburg entry inh inconclusive
O=C(N/N=C/c1sc(N2CCOCC2)nc1-c1ccccc1)c1cccc(S(=O)(=O)N2CCCC2)c1	HCMV antiviral -112, LASV entry inh inconclusive, FMDV antiviral inconclusive, Marburg entry inh inconclusive
CCOc1ccc(OCc2ccc(C(=O)O)o2)cc1	LASV entry inh inconclusive, FMDV antiviral 8.9µM, Marburg entry inh inconclusive
Cc1ccc(C)c(Nc2nc3nonc3nc2N2CCOCC2)c1	none
CC(=O)n1cc(N(C(=O)CCl)c2ccc(C)cc2)c2ccccc21	HCMV antiviral -97.4, LASV entry inh inconclusive, FMDV antiviral 14.1µM, Marburg entry inh 7.08µM
C=CCOC(=O)C(C(C)=O)[C@@H](NC(=O)OC)c1cccc(F)c1 (stereo not given in full)	none (no result: HCMV antiviral, LASV entry inh, FMDV antiviral)
O=C(Nc1cccc(S(=O)(=O)N2CCOCC2)c1)c1cccc(S(=O)(=O)N2CCCCC2)c1	Marburg entry inh inconclusive
O=C(c1ccc(CSc2nc3ccncc3n2Cc2ccccc2F)cc1)N1CCCCC1	HCMV antiviral -62.3 (no result: LASV entry inh)
CCOc1ccccc1N(CC(=O)Nc1ccc(OC)cc1)S(=O)(=O)c1ccccc1	HCMV antiviral inconclusive (no result: LASV entry inh, Marburg entry inh)
Cn1cc(C(=O)CCl)c2ccccc21	HCMV antiviral -98.2, LASV entry inh inconclusive, FMDV antiviral 22.4µM, Marburg entry inh 16.4µM
Cc1ccc2c(c1)N(C(=O)CCC(=O)N1CCN(c3cccc(C)c3C)CC1)CCO2	HCMV antiviral inconclusive, FMDV antiviral 14µM (no result: LASV entry inh, Marburg entry inh)
C/C(=N/NS(=O)(=O)c1ccc(CC(C)C)cc1)c1ccncc1	HCMV antiviral -66.1 (no result: LASV entry inh, Marburg entry inh)
CC(SCc1ccccc1)C(=O)N/N=C/c1cc2c(cc1Br)OCO2 (stereo not given)	LASV entry inh 23µM, Marburg entry inh inconclusive
CCc1ccc(NC(=O)CSc2nccn2C2CCCC2)cc1	none (no result: Marburg entry inh)
COc1ccc(CCC(=O)N2CCN(c3cccc(C)c3C)CC2)cc1	HCMV antiviral -80 (no result: LASV entry inh)
C=CC[C@@](C(C)=O)(C(=O)OC)[C@@H](NC(=O)OC)c1ccccc1	none (no result: HCMV antiviral, LASV entry inh, FMDV antiviral)
C[N+]1=CC2=c3c1c(O)c1c(c3=NCC2)C2(C=C(Br)C(=O)C(Br)=C2)CCN1	HCMV antiviral -102 (no result: LASV entry inh, FMDV antiviral, Marburg entry inh)
C=CCc1ccc(OCc2ccc(C(=O)O)o2)c(OC)c1	LASV entry inh inconclusive, FMDV antiviral 14µM, Marburg entry inh inconclusive
CC1=CC=CN2C[C@H](O)CN=C12	none (no result: HCMV antiviral, LASV entry inh, FMDV antiviral)
CC(C)(O)C#Cc1ccc(CN2CCc3nnc(CNC(=O)c4cccc(F)c4)n3CC2)cc1	none (no result: HCMV antiviral, LASV entry inh, Marburg entry inh)
NC(=S)N/N=C\c1c(OCc2ccccc2Cl)ccc2ccccc12	HCMV antiviral -97, LASV entry inh inconclusive, FMDV antiviral inconclusive, Marburg entry inh inconclusive
O=C(Nc1ccc(N2CCCCCC2)cc1)c1cccc(S(=O)(=O)N2CCOCC2)c1	HCMV antiviral -74, LASV entry inh inconclusive, FMDV antiviral inconclusive, Marburg entry inh inconclusive
COc1ccc(-n2ccn3c(CC(C)(C)CC(=O)O)nnc3c2=O)cc1	none
CC(=O)OC[C@H]1O[C@H](CC=NOCC[C@@H]2C=C[C@@H](OC(C)=O)[C@@H](COC(C)=O)O2)C=C[C@@H]1OC(C)=O	none (no result: HCMV antiviral, LASV entry inh, FMDV antiviral)
COc1ccccc1Cn1c(CNS(=O)(=O)c2ccccc2Cl)nc2cccnc21	none (no result: Marburg entry inh)
CCCCOC(=O)Cn1c(-c2ccccc2)nc2ccccc2c1=O	HCMV antiviral -76
COc1ccc(N2CCN(C(=O)COC(=O)CC(NC(N)=O)c3ccc(Cl)cc3)CC2)cc1 (stereo not given)	HCMV antiviral -62, FMDV antiviral inconclusive (no result: LASV entry inh, Marburg entry inh)
COC(=O)c1ccc2nc(-c3cccc(Br)c3)c(Cc3ccccc3)n2c1	none (no result: LASV entry inh, Marburg entry inh)

Compound activity (PubChem)
